Rows were chosen to be rich in hits. Some 1.1% of all compounds tested hit in one or more screens of this group.
PI4K2A inh: inhibitors of human PI4K2A; Q9BTU6; purified PI4K2A, ADP-Glo luminescence, 1 h; hits give low values; activity change, negative = inhibition, % at 76.9 µM; 420,000 tested, 0.13% active; AID 1346378; in the data active = activity change below about -50%; inconclusive = mostly about -30% to -49%;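 note: -100% = wells without enzyme as full effect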
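Compounds are screened against recombinant PI4K2A using PI as substrate and ATP, the latter dispensed at 300 microM. Reactions run one hour at ambient temperature before ADP-Glo detection; full inhibition defined by wells lacking enzyme.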
GALK inh: blocks human galactokinase activity. P51570. Purified GALK, Kinase-Glo residual ATP luminescence. Potency, µM (highest dose often 57.5 µM), without a hit: at the top dose activity change, negative = inhibition, most hits filed as inhibitors. 270,000 tested, 0.007% active. AID 1868; note: potency is the fitted concentration of half-maximal effect
Target sequence (P51570 whole entry, looked up): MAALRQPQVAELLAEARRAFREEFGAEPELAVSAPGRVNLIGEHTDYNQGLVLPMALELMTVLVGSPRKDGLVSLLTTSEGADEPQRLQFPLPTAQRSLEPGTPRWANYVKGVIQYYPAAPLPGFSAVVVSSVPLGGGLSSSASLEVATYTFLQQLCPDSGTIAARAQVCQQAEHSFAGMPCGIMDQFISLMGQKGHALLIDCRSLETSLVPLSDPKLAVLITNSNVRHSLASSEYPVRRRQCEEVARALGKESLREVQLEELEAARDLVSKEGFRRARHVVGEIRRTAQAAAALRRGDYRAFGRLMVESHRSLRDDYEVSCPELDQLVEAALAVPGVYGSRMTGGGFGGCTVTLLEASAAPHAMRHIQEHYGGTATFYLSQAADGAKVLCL
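GALK at 5 nM final was combined with compound, 35 uM ATP and 100 uM galactose in HEPES pH8.0 with MgCl2 and DTT. The reaction ran one hour at room temperature before luminescent ATP detection.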
rTrxR1 inhibitor: blocks rat thioredoxin reductase 1 | O89049 | recombinant rTrxR1, NADPH fluorescence consumption, selenite substrate | Potency, µM (highest dose often 114 µM), for the others: at the top dose activity change, negative = inhibition, usual class: inhibitors | 390,000 tested, 1% active; note: potency is the fitted concentration of half-maximal effect; nearly all actives have a fitted effect of over 65% in size
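Rat TrxR1 (90 nM in the dispensed reagent) was pre-reduced with 400 uM NADPH for 5 min at room temperature, then incubated with compound for 15 min. After 400 uM selenite was added, NADPH fluorescence (Ex 340/Em 450 nm) was followed for 8 min.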
TrxR1 substrate: substrates of rat thioredoxin reductase 1 | 390,000 tested, 0.01% active | AID 588456 | Potency, µM (series often up to 114 µM), for the others: top-dose activity change, negative = substrate turnover | purified TrxR1 substrate turnover, NADPH consumption readout | O89049; note: potency is the fitted concentration of half-maximal effect; nearly all actives have a fitted effect of over 50% in size
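Rat TrxR1, dispensed at 90 nM, was prereduced with 400 uM NADPH (final) for 5 min at ~22 deg C, then incubated with compound 15 min before 400 uM selenite. A first-read NADPH fluorescence drop versus no-compound background flagged substrates.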
* hit, by the source's call; ? = inconclusive; · = no result given; [ ] = another dose, or the depositor's remark. Unless noted, calls come from the whole dose curve; as a rule, active = well fitted curve in the direction sought with a large enough effect; inconclusive = small, poorly fitted or top-dose-only effect, or another doubt; inactive = no such curve, though single readings can be large; an effect the other way counts as inactive or inconclusive. Unless noted, % is set by controls: 0 for no effect and ±100 for the full control effect.

SMILES	PI4K2A inh	GALK inh	rTrxR1 inhibitor	TrxR1 substrate
O=C(CN1C(=O)C2(SCC(=O)N2c2cccc(Cl)c2)c2ccccc21)NCCc1ccccc1 (stereo not given)	0.8	·	22.1%	-2.6%
O=C1C(=Cc2ccco2)CCCC1=Cc1ccco1	-2.7	·	44.7µM*	?
Cc1cc(C)n(CCO)c(=O)n1	3.8	-3.0%	-11.5%	-10.2%
O=C1ON=C(c2ccccc2)/C1=C/c1ccc(O)cc1	-8.6	-6.4%	14.1µM*	-1.2%
Cc1coc2cc3oc(=O)c(CC(=O)NCc4ccc(F)cc4)c(C)c3cc12	0.3	·	14.1%	11.1%
COc1ccc(-c2cc(C(=O)O)[nH]n2)cc1OC	-73.0*	0.2%	33.8%	8.8%
COc1ccc(C2=CC(=O)OC3(CCCCC3)O2)cc1	-2.5	2.3%	-4.3%	-6.8%
COc1ccccc1C(=O)Nc1nc2ccccc2s1	-71.5*	3.3%	7.4%	26.7%
CCOc1ccc(S(=O)(=O)NCC(c2ccco2)S(=O)(=O)c2ccc(C)cc2)cc1 (stereo not given)	4.6	·	1.0%[57.1 µM]	1.5%[57.1 µM]
COC(=O)CN1C(=O)CSc2ccc(S(=O)(=O)Nc3ccc(Cl)cc3C)cc21	5.9	·	15.5%	-2.6%
Cc1ccc(NC(=O)c2nc(S(=O)(=O)Cc3ccccc3)ncc2Cl)cc1	-0.6	1.0%	8.91µM*	-1.5%
C/C=C1\COC(C(=O)NCCN2CCCC2)(C(F)(F)F)C=C1C=C1CCCCC1 (stereo not given)	-0.4	·	6.6%	-1.6%
N#CC(C#N)=C1C=CC=CN1/C(=C\c1ccco1)C(=O)c1ccc(Br)cc1	16.9	-2.8%	1.12µM*	-4.6%
NC(N)=NS(=O)(=O)c1ccc(NC(=S)NC(=O)c2ccccc2)cc1	9.2	·	50.1µM*	-11.2%
CCOC(=O)N1CCN(/[N+]([O-])=N/Oc2ccc([N+](=O)[O-])cc2[N+](=O)[O-])CC1	13.5	·	6.7µM*	3.1%[57.1 µM]
COc1ccc(CCNC(=O)CCc2c(C)nc3nc(C)nn3c2C)cc1OC	1.3	·	11.2%	3.9%
NC(=O)COCCN1CCN(C(c2ccccc2)c2ccc(Cl)cc2)CC1 (stereo not given)	-4.7	·	·	·
CC(=O)OCCCNc1cc(SCc2ccco2)c2nonc2c1[N+](=O)[O-]	?	0.8%	2.51µM*	-16.9%
C/C=C1\COC(C(=O)NCCN2CCOCC2)(C(F)(F)F)C=C1C=C1CCCCC1 (stereo not given)	·	·	?	-6.4%
COc1cccc(C=C2Cc3ccccc3C2=O)c1	-4.2	·	·	·
O=C(CCl)N(c1ccc(Cl)cc1)c1c[nH]c2ccccc12	24.8	-7.2%	0.447µM*	-7.2%
Cn1c(=S)n(C)c2ccccc21	2.7	0.8%	12.9%	1.1%
COc1cc(NC(=O)CSc2nc(C)cc(=O)[nH]2)cc(OC)c1	-0.5	·	·	·
CC(=O)c1ccc(C2CC34CNS(=O)(=O)C3CC2O4)cc1 (stereo not given)	·	·	28.2µM*	-2.2%
Cc1ccccc1N/C(=C(/C(Cl)=C(Cl)Cl)[N+](=O)[O-])n1nnc2ccccc21	5.7	0.1%	10µM*	4.4%[57.1 µM]
SMILES	PI4K2A inh	GALK inh	rTrxR1 inhibitor	TrxR1 substrate
O=C1C=C(c2ccccc2)C(=O)N1Nc1ccccc1	17.3	0.4%	3.16µM*	12.3%
Clc1cccc(Cl)c1CNc1ccc(N2CCCC2)cc1	-4.9	-0.1%	3.55µM*	5.4%[57.1 µM]
CCCn1c(CC)nc([N+](=O)[O-])c1S(=O)(=O)c1ccccc1	33.3	2.2%	0.316µM*	18.2%
Cc1c(C)c2c(OCC(=O)N3CCC(C(=O)O)CC3)cc3c(c2oc1=O)CCC(C)(C)O3	-0.3	·	79.4µM*	602.2%
COc1cc(CNc2ccc(N3CCCC3)cc2)ccc1OCc1ccccc1F	-12.7	0.1%	10µM*	-12.8%
Cc1ccc(C(=O)CCNc2ccc(Br)cc2)o1	-5.4	5.1%	-32.9%	-1.9%[57.1 µM]
C[C@H]1[C@@H](OC(=O)Nc2cccc(C(F)(F)F)c2)CC[C@@]23CCCN2C(=O)CCC[C@@H]13	2.1	·	·	·
O=C1/C(=C/c2ccncc2)Cc2ccccc21	-5.5	·	-14.7%[57.1 µM]	4.8%[57.1 µM]
Cc1cccc(N2C(=O)CC(Sc3nnc(C)s3)C2=O)c1 (stereo not given)	6.4	-1.7%	20µM*	0.2%
O=C1C(Cl)=C(Nc2ccccc2)C(=O)c2ccccc21	-3.5	0.6%	0.631µM*	-10.0%
COc1cc(OC)cc(-n2nnnc2SCC(=O)N2CCCC2)c1	3.5	-3.8%	9.8%	5.0%[57.1 µM]
CCc1ccc(-n2nc(CO)c(C(=O)NC(C)c3ccc(Cl)cc3)n2)cc1 (stereo not given)	3.1	·	?	6.6%
O=C1NC(c2ccccc2)(c2ccccc2)C(=O)N1COP(=O)(O)O	2.5	·	·	·
CCCC(=O)N(Cc1cc(=O)[nH]c2ccccc12)c1ccc(C)cc1C	-0.9	·	4.9%	-2.6%
Cc1ccc(NC(=O)C2CCC(CNS(=O)(=O)c3ccc4c(c3)CCCC(=O)N4)CC2)cc1F (stereo not given)	1.3	·	15.8%[57.1 µM]	2.3%[57.1 µM]
COc1cc(C(=O)NCc2nc3cccnc3n2Cc2ccc(C)cc2)cc(OC)c1OC	-3.4	·	19.2%[57.1 µM]	1.6%[57.1 µM]
O=C(CCBr)Nc1cccc2cccnc12	·	·	?	8.4%
Cc1c(CC(=O)N2CCN(C(=O)C3COc4ccccc4O3)CC2)c(=O)oc2cc(O)c(Cl)cc12 (stereo not given)	2.2	8.0%	31.6µM*	939.2%
Nc1ccc(-c2nc3ccc(N)cc3o2)cc1	-2.1	2.6%	79.4µM*	846.3%
CC(C)CC(=O)/C(=C\c1ccc(Cl)cc1Cl)n1cncn1	-7.5	-0.4%	8.91µM*	3.2%
Cc1ccc2c(c1)C(c1ccc(F)cc1)N(C(=O)COc1ccc(Cl)cc1Cl)CC(=O)N2 (stereo not given)	-1.0	·	26.7%	7.8%[2.29 µM]
CCc1ccc(C(C)NC(=O)c2cc(C)oc2C)cc1 (stereo not given)	-7.0	0.6%	20µM*	-2.8%
CC(=O)Nc1ccccc1OCC(=O)NCC(F)(F)F	1.8	9.7%	21.7%	1.2%
O=C(CSc1nnc(-c2ccncc2)n1Cc1ccco1)c1ccc(Cl)cc1	-14.6	-2.3%	31.6µM*	8.1%
COc1ccc(NC(=O)Nc2nnc(N(C)C3CCCCC3)s2)c(OC)c1	0.5	·	13.0%	-1.1%
C/C=C1\COC(C(=O)NCCCN2CCCC2=O)(C(F)(F)F)C=C1C=C(C)C (stereo not given)	-4.9	·	3.16µM*	-5.4%

Source: PubChem
